From PubChem BioAssay (NCATS) come the findings set out here.

Each structure is given as a SMILES string. Records with an inconclusive call do not appear. A number with no mark means an inactive call. Activity calls are given as the source filed them. Calls follow the shape of the dose curve; as a rule, active = well fitted cell-killing curve with a large enough effect; inconclusive = small, poorly fitted or top-dose-only effect, or effect the other way; inactive = no such curve, though single readings can be large or run the other way.

Assay [1] is described as follows: Quantitative High-Throughput drug screen in 47 multiple myeloma cell lines against the NCATS MIPE library collection: MM1R_ATCC cell viability assay (AID 1918981). Also: nearly all actives have a fitted effect of over 35% in size. Put shortly: (§1)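 500 cells/well; MIPE 4.0 drugs pin-transferred; 48 h, 37C, 5% CO2. CellTiter-Glo, 5 min RT, luminescence. Controls: DMSO 100%, media 0%.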
The nature of assay [2]: Quantitative High-Throughput drug screen in 47 multiple myeloma cell lines against the NCATS MIPE library collection: KMS28PE_JCRB cell viability assay (AID 1918983). Also: nearly all actives have a fitted effect of over 35% in size. Put shortly: as §1
Assay [3] in a line: Quantitative High-Throughput drug screen in 47 multiple myeloma cell lines against the NCATS MIPE library collection: OCIMY5_PLB cell viability assay (AID 1918988). Also: nearly all actives have a fitted effect of over 65% in size. Put shortly:
as §1

Assay [4] is described as follows: Quantitative High-Throughput drug screen in 47 multiple myeloma cell lines against the NCATS MIPE library collection: SKMM1_PLB cell viability assay (AID 1919863). Also: nearly all actives have a fitted effect of over 35% in size. The following applies: SKMM1 myeloma viability, CellTiter-Glo ATP, 48 h; viability: hits give low values. The procedure, abridged: as §1
Assay [5] is described as follows: Quantitative High-Throughput drug screen in 47 multiple myeloma cell lines against the NCATS MIPE library collection: LP1_DSMZ cell viability assay (AID 1918982). Also: nearly all actives have a fitted effect of over 35% in size. The procedure, abridged: as §1
Assay [6] is described as follows: Quantitative High-Throughput drug screen in 47 multiple myeloma cell lines against the NCATS MIPE library collection: OPM1_PLB cell viability assay (AID 1918989). Also: nearly all actives have a fitted effect of over 40% in size. Put shortly: as §1
Assay [7] can be described thus: Quantitative High-Throughput drug screen in 47 multiple myeloma cell lines against the NCATS MIPE library collection: L363_DSMZ cell viability assay (AID 1918984). Also: nearly all actives have a fitted effect of over 40% in size. Put shortly: as §1
Assay [8] is described as follows: Quantitative High-Throughput drug screen in 47 multiple myeloma cell lines against the NCATS MIPE library collection: KMS34_JCRB cell viability assay (AID 1918985). Also: nearly all actives have a fitted effect of over 40% in size. Put shortly: as §1
The nature of assay [9]: Quantitative High-Throughput drug screen in 47 multiple myeloma cell lines against the NCATS MIPE library collection: OCIMY7_PLB cell viability assay (AID 1918987). Also: nearly all actives have a fitted effect of over 65% in size. The following applies: OCI-MY7 myeloma viability, CellTiter-Glo ATP, 48 h; viability (% of DMSO): at 45.8 µM (top of the series). The procedure, abridged: as §1
Potency is read from the fitted curve at half-maximal effect.

For the compound `O=C(NNC(=O)c1ccc(CNS(=O)(=O)c2ccc(F)c(Cl)c2)cc1)c1ccccc1`, the Potency entry in assay [1], in assay [2] and in assay [3] was “inactive” in each case. The viability in assay [4] was 126%.
As for `O=C1NC(O)CCN1[C@@H]1O[C@H](CO)[C@H](O)[C@H]1O` (stereo partly drawn), the Potency entry in assay [1], in [2] and in [6] was “inactive” throughout. In addition, in [5], the Potency is 5.9 µM (active). Further, in assay [4], the viability was 122%.
Regarding `CC[C@H](CC[C@@H](C)[C@H]1CC[C@H]2[C@@H]3CC=C4C[C@@H](O)CC[C@]4(C)[C@@H]3CC[C@]12C)C(C)C`, the Potency entry in assay [1], in [5], in assay [2] and in assay [3] was “inactive” in each case. Besides, the viability in assay [4] was 106%.
As for `Cc1ncc(-c2ccnc(Nc3ccc(S(C)(=O)=O)cc3)n2)n1C(C)C`, the Potency in [5] was 3.32 µM (active); in assay [2] it was 5.26 µM (active); in [7], 1.66 µM (active); in [8], 1.87 µM (active); in assay [9] it was 0.833 µM (active); in [3] it was 3.32 µM (active). For the same compound, the Potency in assay [6] was 2.35 µM (active); in [4], 5.26 µM (active).
With `CCc1c(O)cc(O)c(C(=O)c2ccc(OCCN3CCOCC3)c(OC)c2)c1CC(=O)N(CCOC)CCOC`, the Potency in assay [1] was 1.18 µM (active); in [2], 1.18 µM (active); in assay [8], 1.66 µM (active); in assay [9] it was 3.32 µM (active); in [3] it was 0.469 µM (active); in [6], 0.662 µM (active). Further, the Potency in [4] is 1.32 µM (active).
Take `O=C(O)CCCCC(CCSCc1ccccc1)SCc1ccccc1` (stereo not drawn): the Potency entry in [1] and in assay [2] was “inactive” throughout. The Potency in assay [7] is 13.2 µM (active). Also, the viability in [4] is 120%.
In the case of `COc1ccc(S(=O)(=O)Nc2cc(-c3c(O)ccc4ccccc34)c(O)c3ccccc23)cc1`, the Potency in [1] is 23.5 µM (active); in assay [5], 16.6 µM (active); in [7], 2.64 µM (active); in assay [8], 10.5 µM (active); in assay [9], 2.64 µM (active); in assay [6], 9.35 µM (active). The Potency in assay [4] was 20.9 µM (active).
For the compound `N[C@H]1CN(c2c(F)cc3c(=O)c(C(=O)O)cn(C4C[C@@H]4F)c3c2Cl)CC12CC2` (stereo partly drawn), the Potency entry in assay [1], in assay [5], in assay [7], in [9] and in [6] was “inactive” throughout. In addition, the Potency in assay [3] is 20.9 µM (active).
As for `NC(=O)Nc1sc(-c2ccc(F)cc2)cc1C(N)=O`, the Potency was 4.69 µM (active) in assay [1]; 18.7 µM (active) in assay [2]; 0.0833 µM (active) in assay [7]; 2.64 µM (active) in assay [8]; 0.662 µM (active) in assay [9]; 2.09 µM (active) in [3]. Also, the Potency in assay [6] was 0.833 µM (active); in [4], 11.8 µM (active).
Turning to `CCN(CC)CCCCNc1ncc2c(n1)N(C)C(=O)N(c1c(Cl)c(OC)cc(OC)c1Cl)C2`, the Potency in [1] is 16.6 µM (active); in assay [2], 10.5 µM (active); in assay [3], 14.8 µM (active); in assay [6], 0.833 µM (active); in assay [4], 14.8 µM (active). The Potency entry in assay [7] is “inactive”.
As for `c1ccc(CNc2nc(NCc3ccccc3)c3ccccc3n2)cc1`, the Potency in assay [5] was 23.5 µM (active); in assay [2], 23.5 µM (active); in assay [7], 5.26 µM (active); in assay [8], 20.9 µM (active); in [9], 4.69 µM (active); in assay [3], 20.9 µM (active). The Potency in assay [6] was 7.43 µM (active); in assay [4], 29.6 µM (active).
As for `COc1cc(OC)c(NC(=O)Nc2cc(C)on2)cc1Cl`, the Potency entry in [1], in assay [5], in assay [7], in assay [8] and in assay [6] was “inactive” in each case. Further, the viability in [4] was 145%.
Turning to `C[C@@H]1C(=O)O[C@H]2CC34[C@H]5C[C@@H](C(C)(C)C)C36[C@H](OC(=O)[C@@H]6O)O[C@@]4(C(=O)O5)[C@]21O` (stereo partly drawn), the Potency entry in assay [1], in [2] and in assay [8] was “inactive” in each case.
With `Cn1cc(C=CC(=O)c2cccc(F)c2)cc1C=CC(=O)NO`, the Potency in assay [1] was 16.6 µM (active); in [7], 11.8 µM (active); in assay [8], 16.6 µM (active); in assay [9], 11.8 µM (active); in assay [3], 14.8 µM (active); in assay [6], 23.5 µM (active).
For `CN[C@H](CC(C)C)C(=O)N[C@H]1C(=O)N[C@@H](CC(N)=O)C(=O)N[C@@H]2C(=O)N[C@H]3C(=O)N[C@H](C(=O)N[C@H](C(=O)O)c4cc(O)cc(O)c4-c4cc3ccc4O)[C@H](O)c3ccc(c(Cl)c3)Oc3cc2cc(c3O[C@@H]2O[C@H](CO)[C@@H](O)[C@H](O)[C@@H]2O[C@H]2C[C@](C)(N)[C@H](O)[C@H](C)O2)Oc2ccc(cc2Cl)[C@H]1O`, the Potency result in assay [1], in assay [5], in assay [2] and in assay [8] was “inactive” in each case. In addition, in assay [4], the viability was 122%.
